Laboratory results from PubChem BioAssay AID1159580 (chemical genetic matrix, 2015).
“And” between values parts separate entries of the source, which are not always exact repeats. Equal values may be shown once. The whole screen tested about 5,500 compounds, of which about 2,000 (36%) were called active. Another 18% or so got no clear call; they are omitted. Rule as the data show it: active = normalized growth mostly below about 0.91 (no sharp cut-off); inconclusive = no clear call, values can overlap the other calls; inactive = mostly above about 0.92. Some of the results follow.

Experiment: chemical genetic growth profiling, strain panel (AID 1159580);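 also: tested at 20 µM; growth read once vehicle control cultures reached saturation at 30 °C; 1 = growth at the plate median or of vehicle wells; lower values mean less growth of the strain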
Details: S. cerevisiae deletion strains, growth OD

Measured: normalized growth

O=C(O)c1cc2cc(Cl)ccc2[nH]1
inactive: locus YAL013W, strain DEP1, stronger effect = lower value 1.01 | locus YAL021C, strain ccr4, stronger effect = lower value 0.995 | locus YAL026C, strain drs2, stronger effect = lower value 0.988 | locus YAL030W, strain snc1, stronger effect = lower value 0.989 | locus YBL061C, strain skt5, stronger effect = lower value 0.991 | locus YBR009C, strain hhf1, stronger effect = lower value 0.978 | locus YBR021W, strain FUR4, stronger effect = lower value 0.998 | locus YBR023C, strain chs3, stronger effect = lower value 0.986 | locus YBR171W, strain sec66, stronger effect = lower value 0.986 | locus YBR229C, strain ROT2, stronger effect = lower value 1.01 | locus YBR231C, strain swc5, stronger effect = lower value 0.987 | locus YBR279W, strain paf1, stronger effect = lower value 0.995 | locus YCL011C, strain gbp2, stronger effect = lower value 0.985 | locus YCL016C, strain dcc1, stronger effect = lower value 0.988 | locus YCL029C, strain bik1, stronger effect = lower value 0.983 | locus YCL061C, strain MRC1, stronger effect = lower value 0.984 | locus YCL069W, strain vba3, stronger effect = lower value 0.993 | locus YCR088W, strain abp1, stronger effect = lower value 0.975 | locus YDL005C, strain med2, stronger effect = lower value 0.987 | locus YDL035C, strain GPR1, stronger effect = lower value 1.02 | locus YDL040C, strain nat1, stronger effect = lower value 0.989 | locus YDL074C, strain BRE1, stronger effect = lower value 1.05 | locus YDL101C, strain DUN1, stronger effect = lower value 1.03 | locus YDL134C, strain PPH21, stronger effect = lower value 1.01 | locus YDL185W, strain tfp1, stronger effect = lower value 0.973 | locus YDL192W, strain arf1, stronger effect = lower value 0.989 | locus YDR001C, strain nth1, stronger effect = lower value 0.981 | locus YDR069C, strain doa4, stronger effect = lower value 0.983 | locus YDR101C, strain arx1, stronger effect = lower value 0.971 | locus YDR137W, strain rgp1, stronger effect = lower value 0.999 | locus YDR150W, strain NUM1, stronger effect = lower value 1.01 | locus YDR159W, strain sac3, stronger effect = lower value 0.977 | locus YDR162C, strain NBP2, stronger effect = lower value 1.05 | locus YDR195W, strain ref2 0.998 | locus YDR297W, strain sur2, stronger effect = lower value 0.997 | locus YDR318W, strain mcm21, stronger effect = lower value 0.984 | locus YDR334W, strain swr1, stronger effect = lower value 0.986 | locus YDR335W, strain msn5, stronger effect = lower value 0.988 | locus YDR388W, stronger effect = lower value 0.98 | locus YDR392W, strain spt3, stronger effect = lower value 0.953 | locus YDR502C, strain sam2, stronger effect = lower value 0.998 | locus YEL003W, strain gim4, stronger effect = lower value 1 | locus YEL037C, strain rad23, stronger effect = lower value 0.98 | locus YEL061C, strain CIN8 (second series), stronger effect = lower value 0.981 | locus YEL061C, strain CIN8, stronger effect = lower value 1 | locus YER015W, strain faa2, stronger effect = lower value 0.993 | locus YER016W, strain bim1, stronger effect = lower value 0.984 | locus YER110C, stronger effect = lower value 0.982 | locus YER111C, strain swi4, stronger effect = lower value 0.98 | locus YER155C, strain BEM2 (second series), stronger effect = lower value 0.972 | locus YER155C, strain BEM2, stronger effect = lower value 1.01 | locus YER167W, strain BCK2, stronger effect = lower value 1.01 | locus YFR010W, strain ubp6, stronger effect = lower value 0.986 | locus YGL078C, strain dbp3, stronger effect = lower value 0.979 | locus YGL086W, strain mad1, stronger effect = lower value 0.977 | locus YGL167C, strain pmr1, stronger effect = lower value 0.988 | locus YGL173C, strain kem1, stronger effect = lower value 0.984 | locus YGL227W, strain vid30, stronger effect = lower value 0.973 | locus YGL240W, strain doc1, stronger effect = lower value 0.984 | locus YGL248W, strain PDE1, stronger effect = lower value 1.01 | locus YGL253W, strain hxk2, stronger effect = lower value 0.994 | locus YGR078C, strain PAC10, stronger effect = lower value 1.03 | locus YGR135W, strain pre9, stronger effect = lower value 0.994 | locus YGR229C, strain SMI1, stronger effect = lower value 1.02 | locus YGR252W, strain gcn5, stronger effect = lower value 0.928 | locus YHR013C, strain ard1, stronger effect = lower value 0.973 | locus YHR027C, strain rpn1, stronger effect = lower value 0.988 | locus YHR030C, strain SLT2, stronger effect = lower value 0.997 and 0.95 | locus YHR079C, strain IRE1 (second series), stronger effect = lower value 0.984 | locus YHR079C, strain IRE1, stronger effect = lower value 0.932 | locus YHR094C, strain hxt1, stronger effect = lower value 0.984 | locus YHR129C, strain ARP1, stronger effect = lower value 1.01 | locus YHR142W, strain chs7, stronger effect = lower value 0.984 | locus YHR200W, strain rpn10, stronger effect = lower value 0.99 | locus YIL066C, strain RNR3, stronger effect = lower value 1.01 | locus YIL073C, strain SPO22, stronger effect = lower value 1.02 | locus YIL125W, strain kgd1, stronger effect = lower value 0.979 | locus YIR030C, strain dcg1, stronger effect = lower value 0.991 | locus YJL092W, strain hpr5, stronger effect = lower value 0.98 | locus YJL095W, strain BCK1 (second series), stronger effect = lower value 0.983 | locus YJL095W, strain BCK1, stronger effect = lower value 1.03 and 0.942 | locus YJL115W, strain asf1, stronger effect = lower value 0.992 | locus YJL129C, strain trk1, stronger effect = lower value 0.99 | locus YJL134W, strain LCB3, stronger effect = lower value 1.01 | locus YJL154C, strain vps35, stronger effect = lower value 0.985 | locus YJL164C, strain tpk1, stronger effect = lower value 0.99 | locus YJL166W, strain qcr8, stronger effect = lower value 0.995 | locus YJL168C, strain set2, stronger effect = lower value 0.986 | locus YJL187C, strain SWE1 (second series), stronger effect = lower value 1.02 | locus YJL187C, strain SWE1, stronger effect = lower value 0.992 | locus YJR043C, strain POL32, stronger effect = lower value 0.984 | locus YJR066W, strain TOR1, stronger effect = lower value 0.903
